An excerpt weighted towards active compounds, which were near 12% of everything screened.
BAZ2B inh – inhibitors of human BAZ2B bromodomain; Q9UIF8; AlphaScreen BAZ2B-H3K14Ac peptide displacement; Potency, µM (top dose mostly 114 µM), without a hit: at the top dose activity change, negative = inhibition, hits mostly inhibitors; 4.4% of 360,000 active; AID 504333; note: potency is the fitted concentration of half-maximal effect; % is set by controls: 0 for no effect and ±100 for the full control effect; nearly all actives have a fitted effect of over 60% in size
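Compounds, titrated to a top concentration of 110 uM, were incubated 30 min at room temperature with preformed BAZ2B/acetyl-K14 H3 peptide complex (50 nM each). Proximity signal was measured by AlphaScreen after 20 min with beads.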
HP1b binding inh – blocks HP1-beta chromodomain binding to methylated histone tails; P83916; AlphaScreen HP1-beta / biotin-H3K9me3 peptide binding; Potency, µM (highest dose often 114 µM), for the others: at the top dose activity change, negative = inhibition, usual class: inhibitors; 0.56% of 390,000 active; AID 540317; note: potency is the fitted concentration of half-maximal effect; nearly all actives have a fitted effect of over 70% in size
Target sequence (P83916 whole entry, looked up): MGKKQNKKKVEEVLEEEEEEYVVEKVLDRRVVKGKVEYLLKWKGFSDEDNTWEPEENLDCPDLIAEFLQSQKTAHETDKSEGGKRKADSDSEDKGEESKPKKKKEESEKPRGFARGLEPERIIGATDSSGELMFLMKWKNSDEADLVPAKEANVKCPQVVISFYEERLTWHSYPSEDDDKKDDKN
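AlphaScreen: HP1-beta (50 nM) preformed 30 min with biotin-H3(1-18)K9me3 peptide (50 nM) in PBS pH 7.4, 0.01% Tween-20. Compound added for 30 min at RT, then streptavidin donor/nickel chelate acceptor beads (10 ug/mL) for 30 min.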
PI5P4Ka inh – blocks human PI5P4K alpha kinase activity | P48426 | PI5P4Kalpha enzyme, ADP-Glo luminescence, 60 min; active compounds read low | max response, % | 1.2% of 330,000 active | AID 652105; active = max response of -50% or lower; inconclusive = between -30% and -50%; inactive = -30% or higher; note: value at the top dose of about 77 µM; % is set by controls: 0 for no effect and ±100 for the full control effect
Target sequence (P48426 whole entry, looked up): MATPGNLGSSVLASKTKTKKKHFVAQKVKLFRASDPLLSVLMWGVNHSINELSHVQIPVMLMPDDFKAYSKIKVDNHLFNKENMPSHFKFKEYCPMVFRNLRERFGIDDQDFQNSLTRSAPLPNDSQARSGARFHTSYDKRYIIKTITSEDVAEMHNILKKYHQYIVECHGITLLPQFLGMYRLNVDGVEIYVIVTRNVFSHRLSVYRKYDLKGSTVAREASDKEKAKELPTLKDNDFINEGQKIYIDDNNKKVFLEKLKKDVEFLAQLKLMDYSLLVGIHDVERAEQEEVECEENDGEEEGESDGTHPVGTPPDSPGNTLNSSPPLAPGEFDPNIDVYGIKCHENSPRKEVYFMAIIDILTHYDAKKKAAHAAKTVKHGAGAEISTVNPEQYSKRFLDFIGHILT
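ADP-Glo luminescence end-point read after a 60 min room-temperature kinase reaction of PI5P4Kalpha plus substrate, initiated with ATP at 5 microM final. Buffer: 0.038 M HEPES pH 7.4, EGTA, 0.1% CHAPS, 5% DMSO.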
JMJD2A Tudor – blocks the human JMJD2A Tudor domain; Potency, µM (doses to about 114 µM), without a hit: top-dose activity change, negative = inhibition, hits mostly inhibitors; 4.4% of 390,000 active; AID 504339; AlphaScreen JMJD2A-Tudor / H3K4me3 peptide binding; note: potency is the fitted concentration of half-maximal effect; % is set by controls: 0 for no effect and ±100 for the full control effect; nearly all actives have a fitted effect of over 50% in size
G9a inh – blocks human histone lysine methyltransferase G9a. Q96KQ7. G9a H3K9 monomethylation, AlphaScreen, 2 h. Potency, µM (doses to about 102 µM), without a hit: at the top dose activity, negative = inhibition, most hits filed as inhibitors. 8.8% of 350,000 active. AID 504332; note: potency is the fitted concentration of half-maximal effect; % is set by controls: 0 for no effect and ±100 for the full control effect; nearly all actives have a fitted effect of over 75% in size
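Quantitative HTS format: methyltransferase activity on a biotin-tagged H3K9 peptide is measured by AlphaScreen, using a rabbit anti-monomethyl-H3K9 antibody with streptavidin donor and anti-IgG acceptor beads. Final levels are 20 nM enzyme, 500 nM peptide, 20 uM SAM; 2 h RT.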
PLK1 PBD inh – blocks phosphopeptide binding to human PLK1 polo-box domain; P53350; Plk1 PBD binding of FITC phosphopeptide, fluorescence polarization; Potency, µM, inactives show max response, negative = inhibition, usual class: inhibitors; 2.8% of 360,000 active; AID 720504; note: potency is the fitted concentration of half-maximal effect; series mostly up to about 57 µM; % is set by controls: 0 for no effect and ±100 for the full control effect; nearly all actives have a fitted effect of over 65% in size
The depositor's hits bear a star; ? = inconclusive; . = no result given; ! = a repeat was not active; [ ] = another dose, or the depositor's remark. Unless noted, calls come from the whole dose curve; as a rule, active = well fitted curve in the direction sought with a large enough effect; inconclusive = small, poorly fitted or top-dose-only effect, or another doubt; inactive = no such curve, though single readings can be large; an effect the other way counts as inactive or inconclusive.

SMILES	BAZ2B inh	HP1b binding inh	PI5P4Ka inh	JMJD2A Tudor	G9a inh	PLK1 PBD inh
NNC(=O)COc1cccc2cccnc12	-5%	44%	3	-4%[11.4 µM]	-16%[59 µM]	-5%
O=C(NCc1ccco1)/C(=C/c1ccco1)NC(=O)c1ccc(Br)o1	-8%	14%	7	-22%	?	-18%
Cc1ccc(C2=NN=C(NC(=O)CSc3nc(C)cc(C)n3)SC2)cc1	-36%	.	.	.	28µM*	.
Cc1oc(-c2ccccc2F)nc1CSCC(=O)NC1CCC(C)CC1 (stereo not drawn)	-10%	23%	2	-22%	-7%	-4%
COc1ccc(N/C(=C(/C(Cl)=C(Cl)Cl)[N+](=O)[O-])n2nnc3ccccc32)cc1OC	56µM*	.	.	.	14µM*	.
Nc1c(Cl)ncnc1N/N=C/c1cccnc1	-23%	10%	2	?	40µM*	-7%
O=C(ONC(=O)C1C2C=CC(C2)C1C(=O)NOC(=O)c1ccccc1)c1ccccc1 (stereo not drawn)	.	52%	-4	0.79µM*	.	6%
CCCCN1C(=O)C(=O)N(CC(=O)Nc2cc(S(=O)(=O)N(C)C)ccc2C)C1=O	-5%	54%	2	4%	-24%	5%
O=C(COC(=O)c1ncc(Cl)c(Cl)c1Cl)NC1CCCCCC1	23%	19%	7	-3%	40µM*	-4%
Cc1cc(-c2nnc3sc(C4CCCCC4)nn23)n[nH]1	-5%	?	-6	-28%[57.1 µM]	-2%	27µM*
O=[N+]([O-])c1cccc(/C=N/n2c(COc3ccccc3)n[nH]c2=S)c1	?	-40%	.	56µM*	5%[0.501 µM]	?
COc1ccc2c(c1)OC(=O)CC2c1ccccc1OC (stereo not drawn)	.	33%	1	-5%	29%	-10%
COc1ccccc1-c1cn[nH]c(=S)n1	-36%	?	-70*	50µM*	?	?
COc1ccc(C2=NN(C(=O)CSc3nnc(C)n3C)C(c3ccco3)C2)cc1 (stereo not drawn)	-5%	25%	0	-21%	50µM*	-5%
NC(=NCc1ccc2c(c1)OCO2)NC(=O)c1ccccc1	40µM*	-22%	3	?	?	-12%
O=S(=O)(NCc1cccc(Br)c1)c1ccc(-c2cc(C(F)(F)F)on2)s1	2%	34%	.	-13%	-7%[59 µM]	.
Cc1ccc(C)c(NS(=O)(=O)c2ccc(NC(=O)CSc3ccc(Cl)cc3)cc2)c1	0%	8%	1	-24%	-7%[59 µM]	24µM*
O=C(CSc1nc(-c2ccc(F)cc2)cc(C(F)(F)F)n1)NCc1ccco1	0%	?	?	-34%[11.4 µM]	-3%[59 µM]	3µM*
CCC(=O)n1nc(-c2cccnc2)nc1NCc1cccs1	4%	12%	-1	-10%	?	-11%
Cc1c(C)n(CC(O)CSc2ccccc2)c2ccccc12 (stereo not drawn)	.	.	28	.	.	2.4µM*
CCN1C(=O)/C(=C\C=C2/C=CC=CN2CC)SC1=S	22µM*	40µM*	-29	?	10µM*	12%
Cc1ccc(C)c(S(=O)(=O)N2CCN(Cc3cc4c(cc3O)OCO4)CC2)c1	40µM*	-30%	2	32µM*	1.4µM*	-11%
CCNC(=O)c1ccccc1-c1nc(-c2ccccc2Cl)no1	10%	-15%	-27	-13%[11.4 µM]	-32%	12µM*
O=C(O)COc1ccccc1/C=N/NC(=O)c1ccc(F)cc1	?	16%	0	-16%	45µM*	-7%
COc1ccc(CN2CCCC(C(=O)N3CCCCC3)C2)c(OC)c1 (stereo not drawn)	-27%	-13%	-9	?	.	30µM*
SMILES	BAZ2B inh	HP1b binding inh	PI5P4Ka inh	JMJD2A Tudor	G9a inh	PLK1 PBD inh
Cc1cc(/C(=N/O)C(C)(C)NO)ccc1Cl	-8%	-18%	2	20µM*	?	-6%
N=C1/C(=C/c2ccc(OCc3ccccc3F)cc2)C(=O)N=C2SC(CC(=O)N3CCOCC3)=NN12	-28%	2%	-25	?	4%	38µM*
COc1ccc(S(=O)(=O)n2nc(-c3ccco3)nc2NCc2ccc(OC)c(OC)c2)cc1	-35%	-6%	.	-36%	?	.
O=C(COC(=O)c1cc(Cl)nc(Cl)c1)Nc1ccc(Cl)c(S(=O)(=O)N2CCOCC2)c1	.	9%[57 µM]	0	-12%	.	4%
CC(C)n1cc(/C=C2\NC(=O)N(c3cccc(Cl)c3)C2=O)c2ccccc21	-14%	16%	-1	-11%	?	0%
COC(=O)[C@]12CCCCC=C1N(CCC1=CCCCC1)C(=O)[C@H](CC(=O)NCc1cccc(C(F)(F)F)c1)C2	.	.	4	.	.	1%
Cc1nccn1CC(=O)N/N=C/c1cc(Br)cs1	-4%	2%	-2	-16%	11%[12.7 µM]	-11%
C#CCOCCOCCOCCNc1nc(N2CCN(C(=O)CCCCCCCCCCNC(=O)Cn3cc(CCCCCN)nn3)CC2)nc(N2CCN(C(=O)CCCCCCCCCCNC(=O)[C@H]([C@@H](C)CC)n3cc(CCCCN=C(N)N)nn3)CC2)n1	56µM*	?	-72*	56µM*	4%[2.33 µM]	-19%
Cc1noc(/C=C/c2ccccc2F)c1S(=O)(=O)N1CCC(C(=O)N2CCOc3ccccc32)CC1	-2%	11%[57 µM]	.	-19%	4%[59 µM]	.
COc1ccc(C2NC(=O)C(C#N)=C(S)N2c2ccccc2)cc1OC (stereo not drawn)	-31%	43%	?	-6%	45µM*	-18%
CCOC(=O)c1sc(NC(=O)CC)nc1C	2%	26%	-2	-10%	12%	-10%
O=[N+]([O-])c1ccc(Nc2ccccn2)c([N+](=O)[O-])c1	-32%	7%	-1	-27%	.	-16%
CCOC(=O)N1CCN(CCC(=O)Nc2cc(C)ccc2C)CC1	-10%	?	-1	2%	50µM*!	4%
Cc1ccc(CN2C(=O)N/C(=C/c3ccc4c(c3)n(C)c(=O)n4C)C2=O)cc1	?	.	.	.	20%	.
COc1ccc(N2CCN(C(=O)c3ccc(F)cc3)CC2)c([N+](=O)[O-])c1	?	-20%	2	-36%[57.1 µM]	-39%	-10%
C=CCSc1nnc(NC(=O)c2nc(SCC)ncc2Cl)s1	-27%	12%	.	-18%	7.9µM*	-8%
Cc1ccc(NC(=O)C(Cc2c[nH]c3ccccc23)NC(=O)OCC(C)C)cc1 (stereo not drawn)	-36%	0%	.	-35%	-26%[59 µM]	.
CCCCNC1=CC(=O)C(NCCCC)=CC1=O	.	18µM*	0	40µM*	.	-18%
CC(=O)C1=C(O)C(=Cc2ccccc2)OC1=O	.	.	-25	.	.	3%
CN(C)c1ccc(Nc2nc(N)c3ccccc3n2)cc1	14µM*	32µM*	?	40µM*	10µM*	-7%
CN(C)CCN1C(=O)C(=O)/C(=C(/O)c2ccc(F)cc2)C1c1ccccc1F (stereo not drawn)	-35%	14%	.	-21%	79µM*	-7%

High-throughput results as filed in PubChem.
